HPGD block = qHTS Assay for Inhibitors of HPGD (15-Hydroxyprostaglandin Dehydrogenase); 15-hydroxyprostaglandin dehydrogenase [NAD(+)] (Homo sapiens), P15428; purified HPGD, NADH fluorescence kinetic, PGE2 substrate; Potency, µM, hits mostly inhibitors; hit rate 4.3% among 150,000
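NADH formation kinetics: reaction with 30 uM PGE2 and 1 mM NAD+ (final), 20 nM enzyme, Tris-HCl pH 8 with Tween 20, after 15 min compound preincubation at room temperature. Fluorescence change, last versus first of five reads.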
PNC assembly inh = High Content Assay for Compounds that inhibit the Assembly of the Perinucleolar Compartment; activity change (PNC), negative = inhibition, % at 10 µM; PC3M PTB-GFP, PNC prevalence imaging, 16 h; active compounds read low; hit rate 3.1% among 140,000; AID 2417, 2010;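 active = readout at or below -70, meaning at least 70% loss of cells showing the perinucleolar compartment, a nuclear body marking cancer cells; inconclusive = readout between -30 and a set limit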
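Read-out is percentage of cells bearing a perinucleolar compartment, from automated 20x imaging of fixed, Hoechst-stained PC3M PTB-GFP cells. Cells were seeded 4 h, then exposed 16 h to compound (23 nl of library stock) in duplicate plates.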
ALDH1A1 block = qHTS Assay for Inhibitors of Aldehyde Dehydrogenase 1 (ALDH1A1); Purified ALDH1A1, NADH fluorescence, propionaldehyde substrate; Aldehyde dehydrogenase 1A1 (Homo sapiens), P00352; Potency, µM (doses to about 75.3 µM), most hits filed as inhibitors; hit rate 7.3% among 220,000
Target sequence (P00352 whole entry, looked up): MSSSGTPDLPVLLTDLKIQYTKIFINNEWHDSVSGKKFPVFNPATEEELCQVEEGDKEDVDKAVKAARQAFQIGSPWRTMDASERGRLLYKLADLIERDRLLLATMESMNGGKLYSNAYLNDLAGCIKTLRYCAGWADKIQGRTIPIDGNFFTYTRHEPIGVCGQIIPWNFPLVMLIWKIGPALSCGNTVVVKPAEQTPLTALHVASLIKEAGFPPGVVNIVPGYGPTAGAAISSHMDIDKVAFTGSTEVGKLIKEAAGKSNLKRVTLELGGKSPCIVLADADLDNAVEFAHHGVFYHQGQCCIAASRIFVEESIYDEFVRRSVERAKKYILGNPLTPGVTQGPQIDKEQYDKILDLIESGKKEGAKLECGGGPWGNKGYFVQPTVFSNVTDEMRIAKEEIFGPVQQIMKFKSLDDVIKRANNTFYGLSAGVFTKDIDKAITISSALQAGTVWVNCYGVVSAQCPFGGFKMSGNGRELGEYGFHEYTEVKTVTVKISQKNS
JMJD2E inh = qHTS Assay for Inhibitors of Human Jumonji Domain Containing 2E (JMJD2E) | hit rate 1.6% among 230,000 | Potency, µM (top dose mostly 57.1 µM), actives largely listed as inhibitors | AID 2147, 2009 | Lysine-specific demethylase 4E (Homo sapiens), B2RXH2 | JMJD2E catalytic domain, FDH-coupled NADH fluorescence (FDH is formaldehyde dehydrogenase); also: nearly all actives have a fitted effect of over 50% in size
Each line names hits and unclear results; the compound was inactive in the other large screens. Only some compounds are listed: those with a hit (about 11% of all), similar ones and a draw of the others. Unless noted, calls follow the shape of the dose curve; as a rule, active = well fitted inhibition curve with a large enough effect (not every such curve was filed as active); inconclusive = small, poorly fitted or top-dose-only effect, or another doubt; inactive = no such curve, though single readings can be large or run the other way.

COc1ccc(C)cc1-n1nnnc1SCC(=O)N1CCC(C(=O)Nc2nccs2)CC1	PNC assembly inh inconclusive, ALDH1A1 block 7.9µM
O=C(NCc1ccccn1)c1ccc(Cl)cc1Cl	HPGD block 20µM, PNC assembly inh inconclusive
O=C(N/N=C/c1cc([N+](=O)[O-])ccc1O)NC12CC3CC(CC(C3)C1)C2	none
CC(C)NS(=O)(=O)c1ccc(OCC(=O)Nc2ccc(F)cc2F)cc1	none
S=C(NC1CCCCC1)N1CCOCC1	none (no result: HPGD block, PNC assembly inh, ALDH1A1 block)
COc1cc(C(=O)NCc2ccccc2)cc(Br)c1OC	HPGD block 22µM, PNC assembly inh inconclusive
CC(N=Cc1cccc(O)c1O)c1ccccc1 (configuration not stated)	HPGD block 2.8µM, ALDH1A1 block inconclusive, JMJD2E inh 14µM
Clc1ccc(Cn2ncc3c(NCc4ccccc4)ncnc32)c(Cl)c1	HPGD block 20µM, ALDH1A1 block inconclusive
O=C1c2cccc3c(O)ccc(c23)C(=O)N1Cc1ccco1	ALDH1A1 block 13µM (no result: HPGD block, PNC assembly inh)
COC(=O)C/C=C/C(C)C(OC)c1ccccc1Br (configuration not stated)	none (no result: HPGD block, PNC assembly inh, JMJD2E inh)
CCc1cccc(CC)c1NC(=O)CO/N=C(\C)c1cccs1	HPGD block 0.63µM
C/C(CC(=O)Nc1ccc(Cl)cc1Cl)=N\NC(N)=S	PNC assembly inh inconclusive, ALDH1A1 block inconclusive
O=C(CC1CCCCC1)NC1CCCC1	HPGD block 18µM
O=C(O)CSc1nnc(COc2ccc([N+](=O)[O-])cc2)n1-c1ccccc1	ALDH1A1 block 20µM (no result: HPGD block, PNC assembly inh)
COc1ccc(CNC(=O)CN(C(=O)c2ccc(CN3CCOCC3)o2)C2CCCC2)cc1	PNC assembly inh inconclusive, ALDH1A1 block 11µM
ClCC1NCC(c2ccccc2Cl)c2c1[nH]c1ccccc21 (configuration not stated)	none (no result: HPGD block, PNC assembly inh)
O=C(COC(=O)c1ccc2ccccc2c1)Nc1ncc(C(F)(F)F)cc1Cl	JMJD2E inh inconclusive
CCOc1ccc(N2C(=O)CC(N3CCN(C(=O)CN4CCCC4)CC3)C2=O)cc1 (configuration not stated)	PNC assembly inh -114, ALDH1A1 block 16µM
Cn1c(SCC(=O)N2CCOCC2)nnc1-c1cccc(NC(=O)c2ccccc2F)c1	ALDH1A1 block 25µM
COc1ccc(C(=O)/C=C/Nc2ccc(S(=O)(=O)Nc3onc(C)c3C)cc2)cc1	ALDH1A1 block inconclusive
CC1(C)COC(c2ccc(F)c([N+](=O)[O-])c2)=N1	none
N#CC1=C2SCN(Cc3ccccc3)CN2C(=O)CC1c1ccc2c(c1)OCO2 (configuration not stated)	HPGD block 25.1µM, ALDH1A1 block 7.94µM, JMJD2E inh inconclusive
Nc1nnc(SCCCC(=O)c2ccc(Br)cc2)s1	HPGD block 3.5µM
Cc1ccc(N=Cc2sc(O)c3ccccc23)c(C)c1	ALDH1A1 block 13µM, JMJD2E inh inconclusive
CCN(CC)C(=O)CSc1nc2cc3c(cc2c(=O)n1CCCCCC(=O)NCc1ccc(OC)cc1)OCO3	none (no result: HPGD block, PNC assembly inh)
C=CCNC(=O)c1sccc1Oc1ccc(F)cc1[N+](=O)[O-]	none (no result: HPGD block, PNC assembly inh)
COc1ccc(C(=O)O)nc1C	JMJD2E inh 14.1µM (no result: HPGD block, PNC assembly inh, ALDH1A1 block)
Cc1nn(-c2ccccc2)c(Cl)c1/C=C(\C#N)C(=O)NC(C)C	ALDH1A1 block 14.1µM
CCN(CC)S(=O)(=O)c1cccc(-c2n[nH]c(=S)n2/N=C/c2ccc(Br)cc2)c1	HPGD block 14.1µM
CC(=O)Nc1ccc(S(=O)(=O)N2CCN(CCC#N)CC2)cc1	none
Cc1ccc2ncccc2c1NC(=S)NC(=O)c1ccccc1	ALDH1A1 block inconclusive (no result: HPGD block, PNC assembly inh)
CCOC(=O)CCN1C(=O)[C@H]2[C@H]3[C@H](O)[C@H](O)C/C(=N/NC(=O)OCC)[C@H]3CC[C@@H]2C1=O	none (no result: HPGD block, PNC assembly inh, JMJD2E inh)
O=C(CSc1nc2ccccc2n1CCc1ccccc1)N1CCOCC1	PNC assembly inh inconclusive (no result: HPGD block)
CCc1nc(C)cn1S(=O)(=O)c1cc(C)c(OC)cc1C	none
CC12CCC(C(=O)Nc3nc4ccc(Br)cc4s3)(OC1=O)C2(C)C (configuration not stated)	none (no result: HPGD block, PNC assembly inh)
c1cc2c(cc1C1CCCCC1)c1c3n2CCN[C@H]3CCC1	ALDH1A1 block inconclusive (no result: PNC assembly inh)
CCOCCn1c(-c2ccc(OC)cc2)nc2ccccc21	PNC assembly inh -106, JMJD2E inh inconclusive

Source: PubChem BioAssay (National Center for Advancing Translational Sciences (NCATS))
